# Screens as filed in PubChem.
# In the library only some 0.78% were active in any assay of this set; here they are far more common.
# BJeLR viability – BJeLR cell viability loss. BJeLR (HRASV12) viability, CellTiter-Glo ATP luminescence, 48 h. inhibition, % (no concentration beside the values). 0.17% of 300,000 active. AID 1554; in the data active = inhibition above about 50%
# PriA SSB inh – inhibitors of Klebsiella pneumoniae PriA binding to SSB C-terminal tail | AlphaScreen SSBct-PriA binding, biotinylated peptide | inhibition, % at 33 µM | 0.6% of 430,000 active | AID 1272365; in the data active = inhibition mostly above about 37%, no sharp cut-off; inactive = mostly below about 20%;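 also: plate controls were negative control peptide for no effect and reference peptide for full effect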
# SARS 3CLpro inh-1 – SARS-CoV 3CLpro protease inhibition | P0C6X7 | recombinant SARS-CoV 3CLpro, quenched FRET peptide cleavage | inhibition, % at 6 µM | 0.14% of 290,000 active | AID 1706; in the data active = inhibition above about 12%
# SARS 3CLpro inh-2 – confirmation of SARS coronavirus 3C-like protease inhibitors; shares compounds with SARS 3CLpro inh-1; QFRET protease activity assay, 3CLpro; inhibition, % at 6 µM; 36% of 380 active; AID 1879; in the data active = inhibition above about 13%
# An asterisk follows results filed as active; / = no result given.
SMILES,BJeLR viability,PriA SSB inh,SARS 3CLpro inh-1,SARS 3CLpro inh-2
O=C(Oc1ccc(Cl)cc1N1C(=O)CCC1=O)c1ccco1,3,-3,15*,18*
CC(C)(C)S[C@H]1CCN(C(=O)c2ccc(C#N)cc2)C1,/,-25,/,/
COc1ccccc1CCNC(=O)C(=O)NCC1OCCN1S(=O)(=O)c1ccc2c(c1)OCCO2 (stereo unspecified),4,3,13*,-1
Cc1ccc(CNC(=O)CSc2ncc(-c3ccccc3)[nH]2)cc1,/,-4,/,/
Cc1ccc(C2CC(C(F)(F)F)n3ncc(C(=O)Nc4cc(Sc5ccc(Br)cc5)cc([N+](=O)[O-])c4)c3N2)cc1 (stereo unspecified),/,-11,/,/
O=C(O)CSCC(=O)N(Cc1ccccc1)c1nc(-c2ccccc2)c(-c2ccccc2)s1,-7,15,12*,5
COc1ccc(-c2nc(C#N)c(N3CCCCC3)o2)cc1,1,50*,5,/
Cc1ccccc1C1CCN(C(=O)Cn2cnc3ccccc32)CCS1 (stereo unspecified),/,-2,/,/
Cc1ccn2c(=O)c(C(=O)Nc3nc(C)cs3)cnc2c1,/,-6,/,/
NC(=O)c1ccc(NC(=O)CCn2c(=O)oc3ccc(Cl)cc32)cc1,/,-13,/,/
CSc1ncccc1C(=O)N1CCC(CNC(=O)c2cc(-c3ccco3)on2)CC1,/,-8,/,/
Cc1cc(=O)oc2cc(OC(=O)c3ccco3)ccc12,3,-18,29*,70*
ON=C1c2ccccc2-c2ccccc21,-1,-6,0,/
Cc1cc(C)cc(NS(=O)(=O)c2ccc3[nH]cc(C(=O)N4CCc5ccccc54)c(=O)c3c2)c1,7,7,14*,-2
S=c1[nH]nc(-c2ccccn2)n1N=Cc1ccc(Cl)cc1,/,3,/,/
Cc1sc2ncnc(NCCc3ccc4c(c3)OCCO4)c2c1C,/,-4,/,/
O=C(NCC[C@@H](CCO)c1ccccc1)c1ccc(F)cc1F,/,-8,/,/
CCOC(=O)c1sc(NC(=S)NC(=O)c2ccccc2Cl)c(C(=O)OCC)c1C,-1,-1,-7,/
Cc1ccc(-c2nn(-c3ccccc3)cc2C=Nn2c(-c3cccs3)n[nH]c2=S)cc1,/,-3,/,/
Cc1ccc(Nc2nc(N)c([N+](=O)[O-])c(N3CCOCC3)n2)cc1C,-19,21,13*,-4
O=S(=O)(NCC(O)c1cccs1)c1ccccc1Cl (stereo unspecified),/,0,/,/
COC(=O)c1ccc(S(=O)(=O)NCCn2ccc(-c3ccccn3)n2)cc1,/,-4,/,/
CCOc1ccc(N(Cc2cc3ccc(C)cc3[nH]c2=O)S(=O)(=O)c2ccccc2)cc1,-6,-2,13*,6
CC(C)n1cnc(S(=O)(=O)NCc2ccnc(-c3ccsc3)c2)c1,/,-10,/,/
Cc1cccc(-n2ncc3c(=O)[nH]c(-n4nc(C)cc4NC(=O)C(C)Oc4ccccc4)nc32)c1 (stereo unspecified),/,-3,/,/
SMILES,BJeLR viability,PriA SSB inh,SARS 3CLpro inh-1,SARS 3CLpro inh-2
COc1ccc(-c2ccc(=O)n(CCCC(=O)N3c4ccccc4CC3C)n2)cc1OC (stereo unspecified),/,-10,/,/
CC[C@@H](C(=O)Nc1ccc(-n2c(C)nc3ccccc3c2=O)cc1C)c1ccccc1,/,-19,/,/
COCCNC(=O)NC[C@]1(O)CCc2ccccc2C1,/,9,/,/
COc1ccc(/C=C/C(=O)Nc2ccccc2-c2nnc(SC)o2)cc1OC,/,-6,/,/
C#CCOCCOCCOCCNc1nc(N2CCN(C(=O)[C@H](Cc3cc4ccccc4[nH]3)n3cc([C@@H](N)Cc4ccc(O)cc4)nn3)CC2)nc(N2CCN(C(=O)[C@H](Cc3cc4ccccc4[nH]3)n3cc([C@@H](N)CC(C)C)nn3)CC2)n1,/,22,/,/
Cc1nc(-c2ccc(S(=O)(=O)N3CCN(c4ccccc4)CC3)cc2)co1,8,-6,12*,2
O=C1C2C3C=CC(C3)C2C(=O)N1/N=C/c1ccc(-c2ccccc2[N+](=O)[O-])o1 (stereo unspecified),18,/,12*,-5
Cc1ccc2oc(C(=O)N(Cc3ccc(N(C)C)cc3)CC3CCCO3)c(C)c2c1 (stereo unspecified),-3,16,-5,/
Cc1nn(C2CCS(=O)(=O)C2)c2nc(-c3ccc(F)cc3)cc(C(=O)NCc3ccccn3)c12 (stereo unspecified),/,14,/,/
COc1ccc(CCNc2nc(-c3ccncc3)cs2)cc1OC,0,1,6,/
O=C1N/C(=N/S(=O)(=O)Cc2ccccc2)S/C1=C/c1ccc2c(c1)OCO2,-3,/,13*,2
CC1CCN(c2nc3c(c(=O)n(C)c(=O)n3C)n2CC(=O)c2ccccc2)CC1,/,-17,/,/
O=C(NCCN1CCN(c2ccccc2)CC1)C(=O)Nc1ccc2c(c1)OCCO2,/,-1,/,/
O=C(Nc1ccc2c(c1)N(C(=O)C1CCCC1)CC2)c1ccc2ncsc2c1,/,-11,/,/
COc1cccc(C(=O)Nc2nnc(-c3ccc(F)cc3)s2)c1OC,/,-2,/,/
N#Cc1cnc2ccccc2c1Nc1cccc(C(F)(F)F)c1,/,-25,/,/
Clc1ccccc1Nc1nc(-c2cccnc2)cs1,1,-11,14*,11
COc1ccc2nc(-n3nc(C)cc3NC(=O)c3cc(C)on3)sc2c1,/,-2,/,/
